Results reported in the supplement of paper PMC11417369.
± gives the standard deviation of the averaged measurements. In all, about 25,000 sequences were measured (“ln(normalized median fluorescence intensity)”: median about 10, highest 2% from about 12 on). Shown is part of a subset that was picked to be rich in the highest values.

tested on: PfAP2-G AP2 domain (GST-tagged); assay: gcPBM binding intensity (ln(normalized median fluorescence intensity)); higher = stronger DNA binding
Outline: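 In this array assay, P. falciparum DNA-binding domains with a GST tag, expressed in E. coli, were applied for 1 h to primer-extended double-stranded 36-bp intergenic genomic probes and negative controls on an Agilent 4 × 180k array. Bound protein was visualised with Alexa488 anti-GST antibody at 488 nm. Binding intensity is the highest Masliner-normalised natural-log median intensity across replicate spots of either probe orientation.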

Sequence | gcPBM binding intensity (ln)
ATATGTTTTAAGTGTACACATATAATGTATTTTGTT [CACACA_site4929] | 11.6 ± 0.9
TTTTTTTTAGTATGAACACACATATATATTATAAAA [CACACA_site2935] | 10.1 ± 0.25
GGGAAAGAACCATATACATGCATATTTACCGTTAAA [TGCATGCA_site519] | 10 ± 0.28
AGGAGGTCAGTTCACAGTACCCAGAAACTCTACGAG [XGTACX_site2006] | 11.1 ± 0.73
CGTTATATATTTTATAGTACTTTTTGTAAATTTTTT [XGTACX_site7682] | 11.1 ± 0.67
AAATGTAATATAAATAGTACATATTAAATAAAATTA [XGTACX_site6917] | 11.1 ± 0.88
AATGTGCACACGCGTACACACAAAAAAAGAAAAAAA [CACACA_site7031] | 11.7 ± 1.1
ATATATGAAAATATATGTACACAACATATAAAATAG [XGTACX_site5132] | 11.4 ± 0.83
AGTAATAATCGGCATGCATGTCAGTGGTAGTATATA [TGCATGCA_site312] | 10.3 ± 0.41
ATATTTTTTTTTTCGTGTACGCATAAATATATCTAA [XGTACX_site3360] | 11.6 ± 0.95
CATAATGTAAATAAGTGTACACATATATAATACATA [XGTACX_site3108] | 11.6 ± 0.9
AATGGAAAAATAGGCACACACACATAAATACAGATA [CACACA_site4844] | 10.3 ± 0.18
CAATAAAAATTAAAATGTACAAATAAATATAAATAT [XGTACX_site7265] | 10.8 ± 0.29
AACTGTAATTTTATACGTACATAAATAATATTATAT [XGTACX_site4277] | 11.7 ± 0.93
AAAAAAAAAAAATGTGCACACGCGTACAGACAAAAA [CACACA_site2005] | 11.8 ± 0.99
TTATAATAATATAATACATGCATATATATTTAAATA [TGCATGCA_site903] | 9.62 ± 0.12
GAAAAAGACAAAAGGTGTACAATATGAAATATATAT [XGTACX_site373] | 11.5 ± 0.86
CATATATATTTTATTTGTACGTATAAAAAAACAAAA [XGTACX_site4253] | 11.5 ± 1.1
AAAACATATTTTAAAAGTACTTGAAAAAAAATTTTC [XGTACX_site3940] | 11 ± 0.56
TATTTTTTTAATAACTGTACTTTTTTGTCAAATGGA [XGTACX_site4179] | 11.7 ± 1.2

Sequence | gcPBM binding intensity (ln)
TATATATATATTATATGTACACATTTGTGAATTATT [XGTACX_site5848] | 11.5 ± 0.85
AAAAAATATACATATTGTACATTTTTTATTAACACA [XGTACX_site6415] | 10.8 ± 0.49
TATATGCACTTAATATGTACACAAAAAAAAAAAAAA [XGTACX_site6199] | 11.5 ± 1.2
TATATCATAAAAAATTGTACATATATATATTATATA [XGTACX_site6726] | 11 ± 0.69
TTCTTTAAAATATTATGTACACATTGCGAACAGTTT [XGTACX_site5418] | 11.7 ± 1
GTATAATTTAAAAAGTGTACATAAAGTTTTTATTAA [XGTACX_site1090] | 11.6 ± 0.81
ACATCATTTTTATGTACACACACATATACGTTGAAT [CACACA_site5095] | 11.6 ± 0.98
AATAAACATAGATGTACACACATATACAGATATATA [CACACA_site5570] | 11.5 ± 1
TTAAGAATATCTTAGAGTACATTTTATCATCTTAAA [XGTACX_site8298] | 11 ± 0.68
AATTAAAAAAAATACACACACACATACACATATATA [CACACA_site3298] | 10.2 ± 0.22
TATATTAAAATTTACTGTACTTTTTTTATTTTAAAA [XGTACX_site4077] | 11.6 ± 1.1
AATATTTTGATGTGTACACATTAATACAGTTTTACA [CACACA_site5711] | 11.7 ± 0.91
AATTATTTTAAATATTGTACTATTACAGAATGGTGT [XGTACX_site5693] | 11 ± 0.56
GAATGTCTAATTTTGATGCACACTTTTGTGCAATTA [CACACA_site2902] | 10.2 ± 0.24
GTACAAAAAAAGTGTACACAAAGTAAGACTTTAATT [CACACA_site5068] | 11.7 ± 0.83
GGCATAAATATATGCACACACAAAAAAAAAAAAAAA [CACACA_site59] | 10 ± 0.65
AAAAAAAAAATTTACTGTACACATTTGGGATACTCA [XGTACX_site5191] | 11.7 ± 0.76
AATATTTATTTTACATGTACTTATTTTTCTTTTAAC [XGTACX_site3631] | 11.4 ± 0.88
AATATAAATAAAAACACACACACACCCATATATATA [CACACA_site2267] | 10.1 ± 0.32
TTATAAAACACAAAATGTACAAAAAATTATAATTAA [XGTACX_site6859] | 10.7 ± 0.33

Sequence | gcPBM binding intensity (ln)
ATGTATGTAATAAAAAGTACATATGTTCATAATAAA [XGTACX_site842] | 11.4 ± 0.57
TGAAAATAATTATAGGTGCATAAACATACGGATCTT | 10.21 ± 0.021
AAATGAAATAAATGTAGTACACATATACAATATATA [XGTACX_site6951] | 11.7 ± 1.1
ATATATATATTAACAATACACACGTGTATACCTTAT [CACACA_site2217] | 10.38 ± 0.078
CCATGTCAAACATTTGCACACAAAAAAATAAAAATT [CACACA_site4546] | 10.2 ± 0.31
AGTCTGAATAAAATTACACACATATACAGATATATA [CACACA_site5054] | 9.8 ± 0.014
TAAAAAAAAAGAAGCTGTACTAAAAAATTTATATTA [XGTACX_site7408] | 11.1 ± 0.81
AATTAAAATAGTAATACACACTTCATAGGAAATGAT [CACACA_site5045] | 9.83 ± 0.014
ACGTAATAAAATAGTTGTACAACTTTTTATAATATA [XGTACX_site4393] | 11.8 ± 1.1
TTTTGTTGTTGTTGTTGTACATAAATAATAAAATAT [XGTACX_site8681] | 11.3 ± 0.95
ATTAAAAAAATATACGCACACAAAATGTAATAACAA [CACACA_site2439] | 10.4 ± 0.21
TTATTTTTTTATTCATGTACACAAGAACATTTCATT [XGTACX_site5744] | 11.3 ± 0.67
AAAAAAAAAAAAAGGTGTACAAGTATAATTACATAA [XGTACX_site534] | 11.5 ± 0.95
TATGTATGCCTGTTTTGTACTTAAGAAAATGTTGCT [XGTACX_site8443] | 11 ± 0.57
TGAAATTTTTATACATGTACAAAATTAAATATAACA [XGTACX_site7324] | 10.8 ± 0.49
ATATATATATATATATGTACATATACACATGTGTGC [XGTACX_site168] | 11.2 ± 0.55
TAAAATAAAAATTAAAGTACATATGTATATATATAT [XGTACX_site3984] | 11.1 ± 0.88
CAGTATTACATGAGGACACACACAAAAAAAATATAT [CACACA_site8156] | 11.3 ± 0.86
TTTTATTATTTGTCTTGTACTCATTGTAAGAGTATG [XGTACX_site1538] | 11.4 ± 0.91
ATATATATAATATAGGTGCACTACTTATTTAAAAAA | 10.5 ± 0.36
